# In PubChem BioAssay (NCI):
# This is part of a sample that, as a whole, favours compounds with a hit. Of some 83,000 tested, about 20% had one in any assay.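 Results are percent growth after 48 hours of single-concentration exposure. 100 means growth as in untreated cells, lower positive values show inhibition; negative values down to -100 show cell death.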 A number with no mark means an inactive call. The source made the active and inactive calls. Rule for the calls: active = growth percent below 10; inactive = the rest.
# Test system: HL-60(TB) leukemia
# Experiment: NCI-60 one-dose screen, 48 h (100 = growth as untreated, 0 = no growth, -100 = all killed)
# Settings: 10 µM unless noted
row,Structure (SMILES),growth
1,O=C(CCCn1c(=O)c2sc3ccccc3c2n2nnc(-c3ccccc3)c12)NCCc1cnc[nH]1,82.9%
2,COc1cccc(/C=C/C(=O)c2cc3c(N)c(C(=O)Nc4ccccc4C)sc3nc2C)c1,26.3%
3,COc1cc(/C=C/C(=O)c2ccc(Nc3nc(NCCO)nc(N4CCOCC4)n3)cc2)cc(OC)c1OC,-28.6% (active)
4,CCCCNCC(O)c1cc(-c2ccc(C(F)(F)F)cc2)nc(-c2ccc(C(F)(F)F)cc2)c1 (stereo not given),-49.2% (active)
5,O=C(CCN1CCCCC1)c1ccc(Cl)cc1,111%
6,COc1cccc(-c2nn(C(C)(C)C)cc2-c2ccnc(NCCCNS(=O)(=O)c3cccc4ccccc34)c2)c1,104%
7,CCOC(=O)C(NC(=O)C(Cl)Cl)C(O)c1ccccc1 (stereo not given),113%
8,CN(C)C(=O)Oc1cccc([N+](C)(C)C)c1,91%
9,CCCCCCCC/C=C\CCCCCCCCOc1cccc(CC(=O)NCC[N+]2(C)CCCC2)c1,49.3%
10,Cn1c2ccccc2c2nn(Cc3ccccc3)c(=O)nc21,110%
11,CC(N)C(=O)NNc1n[nH]c(=S)n1N (stereo not given),101%
12,O=C(CSc1nnnn1-c1ccccc1)Nc1ccc(Oc2ccccc2)cc1,110%
13,CCc1c(C(=O)NCc2c(O)ccc3cccc(O)c23)[nH]c(C)c1C(C)=O,41.5%
14,CC(=O)OC[C@]12CC[C@@H](/C(C)=N/O)[C@@H]1[C@H]1CC[C@@H]3[C@@]4(C)CCCNC(C)(C)[C@@H]4CC[C@@]3(C)[C@]1(C)CC2,37.7%
15,COC1(CC[C@@H](C)COC2OC(CO)C(O)C(O)C2O)O[C@H]2C[C@H]3[C@@H]4CC=C5C[C@@H](OC6OC(CO)C(OC7OC(C)C(O)C(O)C7O)C(O)C6OC6OC(C)C(O)C(O)C6O)CC[C@]5(C)[C@H]4CC[C@]3(C)[C@H]2[C@@H]1C (stereo not given in full),27.1%
16,O=[N+]([O-])c1cccc(-c2nc3sccn3c2-c2ccnc(NCCCNS(=O)(=O)c3cccc(F)c3)n2)c1,-21.5% (active)
17,Nc1ccc2c(c1)Cc1cc(Cl)c(Cl)cc1-2,53.4%
18,O=C1CCCCN1CCCCC#Cc1ccccc1C#Cc1ccc([N+](=O)[O-])cc1,-25.7% (active)
19,COc1nc2c(cc1S(=O)(=O)c1ccccc1)CCc1c-2cnn1-c1ccccc1,58.7%
20,Cc1ccc(S(=O)(=O)Oc2ccc3sc4c(CO)ccc(NCCN(C)C)c4c(=O)c3c2)cc1,-51.1% [100 µM] (active)
21,Cc1ccc(-c2nc(/C=N/Nc3cc(C)nc4ccc(Br)cc34)c(C)o2)cc1,-37.4% (active)
22,CCCCCCCCCCCCCC[n+]1ccc(C(N)=O)cc1,-50.6% (active)
23,COc1cc2c(cc1O)CCN1C[C@@H](CC(C)C)[C@@H](O)C[C@@H]21,73.7%
24,CN(C)S(=O)(=O)Oc1ccc(-c2sc3cc(OS(=O)(=O)N(C)C)ccc3c2C(=O)c2ccc(OCCN3CCCCC3)cc2)cc1,53.2%
25,CCCCNC(=O)Oc1ccc(/C(=C(/C)Cc2ccc(OC)cc2)c2ccc(OCCN3CCCC3)cc2)cc1,43.9%
